Test [1] concerns the target rat Serotonin, 5-Hydroxytryptamine Receptor (5HT), Non-Selective Binding, Htr1a (gene 24473) (UniProt P19327). The test can be described thus: NVS_GPCR_r5HT_NonSelective: NovaScreen (NVS) G Protein-Coupled Receptor Assay for rat Serotonin, 5-Hydroxytryptamine Receptor (5HT), Non-Selective Binding (AID 2283295). In a few lines:
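Radioligand displacement on rat cortical membranes, 1 h incubation, filter-based scintillation counting. Primary duplicates at 25 uM, actives retested in concentration series; loss of signal fitted against DMSO as baseline.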

In test [2] the target is rat Adrenergic, Alpha 1A Receptor (Adra1A), Adra1a (gene 29412) (UniProt P43140). The test can be described thus: NVS_GPCR_rAdra1A: NovaScreen (NVS) G Protein-Coupled Receptor Assay for rat Adrenergic, Alpha 1A Receptor (Adra1A) (AID 2283296). In a few lines:
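Rat cortical membranes pretreated with chlorethyl clonidine; competitive radioligand displacement, 1 h. Filter-based scintillation counting. Primary screen in duplicate at 25 uM, actives followed in concentration series.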

Test [3] concerns the target rat Gamma-Aminobutyric Acid Type B Receptor (GABBR), Gabbr1 (gene 81657) (UniProt Q9Z0U4). The experiment in a line: NVS_GPCR_rGABBR: NovaScreen (NVS) G Protein-Coupled Receptor Assay for rat Gamma-Aminobutyric Acid Type B Receptor (GABBR) (AID 2283301). In a few lines:
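Radioligand displacement on rat cortical membranes, 1 h, filter-based scintillation counting. Primary screen at 25 uM in duplicate; compounds passing threshold re-tested in concentration-response up to 50 uM; loss of binding fitted against DMSO.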

Another test deals with Adra2b (gene 24174) (UniProt P19328). The test can be described thus: NVS_GPCR_rmAdra2B: NovaScreen (NVS) G Protein-Coupled Receptor Assay for hybird cells Adrenergic, Alpha 2B Receptor (Adra2B) (AID 2283306). The method in brief:
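Radioligand filter-binding assay on membrane proteins from neuroglioma/blastoma hybrid cells (rodent), 1 h after dosing; scintillation counting, loss of signal vs DMSO. Primary screen in duplicate at 25 uM, actives then run in concentration series.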

The target in test [4] is rat Opioid Receptor, Non-selective Sodium (Na+) Binding, Oprm1 (gene 25601) (UniProt P33535). The test can be described thus: NVS_GPCR_rOpiate_NonSelectiveNa: NovaScreen (NVS) G Protein-Coupled Receptor Assay for rat Opioid Receptor, Non-selective Sodium (Na+) Binding (AID 2283311). In a few lines:
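Rat forebrain membranes, radioligand displacement with filter scintillation counting, 1.5 h incubation. Screened in duplicate at 25 µM; hits then run in concentration-response up to 50 µM; loss of binding fitted versus DMSO.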

The target of test [5] is rat Somatostatin Receptor (SST), Sstr1 (gene 25033) (UniProt P28646). The test can be described thus: NVS_GPCR_rSST: NovaScreen (NVS) G Protein-Coupled Receptor Assay for rat Somatostatin Receptor (SST) (AID 2283314). In a few lines:
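Rat forebrain membranes; radioligand displacement read by filter-based scintillation counting 1 h after dosing. Primary screen in duplicate at 25 uM. Actives (e.g., 30% inhibition) were rerun as concentration-response to 50 uM max and fitted against DMSO.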

Test [6] addresses rat Neonicotinoid receptor (NNR), Chrna7 (gene 25302) (UniProt Q05941). The test can be described thus: NVS_LGIC_rNNR_BungSens: NovaScreen (NVS) Ligand-Gated Ion Channel Assay for rat Neonicotinoid receptor (NNR) (AID 2283315). In a few lines: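 Radioligand displacement binding on rat cortical membranes, 2.5 h incubation, filtration and scintillation counting. Loss of specific binding fitted relative to DMSO.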

Test [7] concerns the target rat Opioid Receptor, Non-selective Binding, Oprm1 (gene 25601) (UniProt P33535). The test can be described thus: NVS_GPCR_rOpiate_NonSelective: NovaScreen (NVS) G Protein-Coupled Receptor Assay for rat Opioid Receptor, Non-selective Binding (AID 2283318). In a few lines: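 Rat forebrain membranes, cell-free radioligand binding with filter-based scintillation counting, read 1.5 h after dosing. Primary screen in duplicate at 25 uM; actives retested in concentration series. Loss of signal versus DMSO baseline scored.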

The target in test [8] is guinea pig Serotonin, 5-Hydroxytryptamine Receptor 4 (5HT4), HTR4 (gene 100135548) (UniProt O70528). The test can be described thus: NVS_GPCR_g5HT4: NovaScreen (NVS) G Protein-Coupled Receptor Assay for guinea pig Serotonin, 5-Hydroxytryptamine Receptor 4 (5HT4) (AID 2283294). The method in brief:
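Guinea pig striatal membranes; radioligand competitive displacement, filtration and scintillation counting after 1 h. Primary screen in duplicate at 25 uM; actives then tested in concentration series; loss of binding signal fitted relative to DMSO.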

The target of test [9] is mouse Cholecystokinin, CCK2 Receptor (CCKB), Cckbr (gene 12426) (UniProt P56481). The test can be described thus: NVS_GPCR_mCKKBCentral: NovaScreen (NVS) G Protein-Coupled Receptor Assay for mouse Cholecystokinin, CCK2 Receptor (CCKB) (AID 2283293). The method in brief:
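Radioligand displacement binding on mouse forebrain membranes, 2 h exposure, filter-based scintillation counting. Primary screen in duplicate at 25 uM; actives (e.g. ≥30% inhibition) retested in concentration-response up to 50 uM; loss of binding signal relative to DMSO.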

Test [10] concerns the target rat Neurokinin-3 Receptor (NK3), Tacr3 (gene 24808) (UniProt P16177). The experiment in a line: NVS_GPCR_rNK3: NovaScreen (NVS) G Protein-Coupled Receptor Assay for rat Neurokinin-3 Receptor (NK3) (AID 2283310). In a few lines: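 Rat cortical membranes; radioligand binding with filtration and scintillation counting, 2 h after dosing. Primary screen in duplicate at 25 uM, then concentration-response up to 50 uM; loss of binding signal relative to DMSO.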

Test [11] has as its target rat Vasopressin 1 Receptor (V1), Avpr1a (gene 25107) (UniProt P30560). The experiment in a line: NVS_GPCR_rV1: NovaScreen (NVS) G Protein-Coupled Receptor Assay for rat Vasopressin 1 Receptor (V1) (AID 2283316). In a few lines: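 Radioligand binding on rat liver membranes, 1.5 h incubation, filter-based scintillation counting. Single 25 uM screen in duplicate; chemicals meeting threshold (e.g. 30% inhibition) run in concentration-response up to 50 uM.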

Test [12] has as its target rat Neurokinin-1 Receptor (NK1), Tacr1 (gene 24807) (UniProt P14600). The test can be described thus: NVS_GPCR_rNK1: NovaScreen (NVS) G Protein-Coupled Receptor Assay for rat Neurokinin-1 Receptor (NK1) (AID 2283309). In a few lines:
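Rat submaxillary gland membranes; radioligand displacement read by filter-based scintillation counting after 1 h. Primary screen in duplicate at 25 uM; actives retested in concentration series; loss of binding fitted versus DMSO.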

For test [13], the target named is rat Adrenergic Receptor, Alpha 2 (Adra2), Non-selective Binding, Adra2a (gene 25083) (UniProt P22909). The experiment in a line: NVS_GPCR_rAdra2_NonSelective: NovaScreen (NVS) G Protein-Coupled Receptor Assay for rat Adrenergic Receptor, Alpha 2 (Adra2), Non-selective Binding (AID 2283299). In a few lines: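 Rat cortical membranes, radioligand competitive displacement read by filter-based scintillation counting 1.25 hours after dosing. Primary screen in duplicate at 25 uM; actives followed up in concentration series.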
Sequence of rat Adrenergic Receptor, Alpha 2 (Adra2), Non-selective Binding, Adra2a (gene 25083) (P22909 whole entry, looked up): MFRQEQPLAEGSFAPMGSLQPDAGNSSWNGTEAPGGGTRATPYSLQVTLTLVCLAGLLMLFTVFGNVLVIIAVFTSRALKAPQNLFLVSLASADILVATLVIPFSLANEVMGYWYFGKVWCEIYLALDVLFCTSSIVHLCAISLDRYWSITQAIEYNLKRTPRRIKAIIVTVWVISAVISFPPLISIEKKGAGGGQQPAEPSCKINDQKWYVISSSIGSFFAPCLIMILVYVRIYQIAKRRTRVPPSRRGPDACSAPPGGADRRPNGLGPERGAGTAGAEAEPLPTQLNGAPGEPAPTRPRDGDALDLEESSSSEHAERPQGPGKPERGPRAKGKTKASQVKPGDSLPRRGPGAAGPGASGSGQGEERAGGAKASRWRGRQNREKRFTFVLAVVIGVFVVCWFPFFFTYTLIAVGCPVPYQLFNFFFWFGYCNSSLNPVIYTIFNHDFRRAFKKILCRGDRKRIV

Test [14] deals with rat Adrenergic, Alpha 1B Receptor (Adra1B), gene 24173. The test can be described thus: NVS_GPCR_rAdra1B: NovaScreen (NVS) G Protein-Coupled Receptor Assay for rat Adrenergic, Alpha 1B Receptor (Adra1B) (AID 2283297). In a few lines: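 Rat liver membranes, radioligand displacement with filter-based scintillation detection, 1 h incubation. Primary screen in duplicate at 25 uM; actives retested in concentration series; activity relative to DMSO.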

The target of test [15] is guinea pig Bradykinin Receptor B2 (BK2), BDKRB2 (gene 100135486) (UniProt O70526). The test can be described thus: NVS_GPCR_gBK2: NovaScreen (NVS) G Protein-Coupled Receptor Assay for guinea pig Bradykinin Receptor B2 (BK2) (AID 2283292). In a few lines:
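Radioligand displacement on guinea pig ileum membranes for 1 h, read by filter-based scintillation counting; loss of signal relative to DMSO. Compounds were screened in duplicate at 25 uM, and those passing the threshold were retested in concentration-response up to 50 uM.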

Test [16] is described as follows: NVS_IC_rCaDHPRCh_L: NovaScreen (NVS) Ion Channel Assay for rat Calcium Channel, Type L, Dihydropyridine Site (CaDHPRCh_L) (AID 2283320). The method in brief: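 Radioligand binding to dihydropyridine site on rat cortical membranes, filter-based scintillation counting, 1 h after dosing. Screened in duplicate at 25 uM; actives rerun in concentration-response up to 50 uM. Loss of signal versus DMSO baseline.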

A word on the AC50: it is the concentration at which the activity in the assay is half-maximal.

Inconclusive results are not listed. Active and inactive are the calls of the source. How the source made its calls: active means hit-call score of the fitted dose curve at least 0.9, where 1 is the maximum; inconclusive means response in the unintended direction; inactive means score below 0.9.

Sequence of rat Serotonin, 5-Hydroxytryptamine Receptor (5HT), Non-Selective Binding, Htr1a (gene 24473) (P19327 whole entry, looked up): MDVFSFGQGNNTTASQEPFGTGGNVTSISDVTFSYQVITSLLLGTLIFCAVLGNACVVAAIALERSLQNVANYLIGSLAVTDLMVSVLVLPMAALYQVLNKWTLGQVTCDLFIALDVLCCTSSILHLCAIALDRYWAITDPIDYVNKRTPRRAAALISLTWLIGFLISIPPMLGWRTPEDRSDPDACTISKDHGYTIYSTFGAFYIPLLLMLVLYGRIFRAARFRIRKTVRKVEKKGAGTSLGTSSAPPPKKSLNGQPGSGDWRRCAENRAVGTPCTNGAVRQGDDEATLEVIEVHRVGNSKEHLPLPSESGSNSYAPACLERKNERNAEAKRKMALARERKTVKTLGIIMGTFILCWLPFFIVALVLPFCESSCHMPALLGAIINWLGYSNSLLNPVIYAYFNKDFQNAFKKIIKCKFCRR
Sequence of Adra2b (gene 24174) (P19328 whole entry, looked up): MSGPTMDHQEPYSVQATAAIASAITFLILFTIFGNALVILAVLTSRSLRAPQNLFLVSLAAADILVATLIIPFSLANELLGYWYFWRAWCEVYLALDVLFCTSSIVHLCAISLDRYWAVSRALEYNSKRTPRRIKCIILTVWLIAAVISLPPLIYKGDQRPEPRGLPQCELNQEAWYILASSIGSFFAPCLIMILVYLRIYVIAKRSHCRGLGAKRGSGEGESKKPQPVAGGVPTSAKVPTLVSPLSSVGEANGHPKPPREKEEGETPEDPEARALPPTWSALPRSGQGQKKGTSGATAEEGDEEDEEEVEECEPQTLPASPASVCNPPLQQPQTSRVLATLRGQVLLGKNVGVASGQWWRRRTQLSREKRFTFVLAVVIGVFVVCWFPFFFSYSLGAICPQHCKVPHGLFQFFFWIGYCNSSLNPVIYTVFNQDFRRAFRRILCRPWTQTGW
Sequence of rat Neurokinin-3 Receptor (NK3), Tacr3 (gene 24808) (P16177 whole entry, looked up): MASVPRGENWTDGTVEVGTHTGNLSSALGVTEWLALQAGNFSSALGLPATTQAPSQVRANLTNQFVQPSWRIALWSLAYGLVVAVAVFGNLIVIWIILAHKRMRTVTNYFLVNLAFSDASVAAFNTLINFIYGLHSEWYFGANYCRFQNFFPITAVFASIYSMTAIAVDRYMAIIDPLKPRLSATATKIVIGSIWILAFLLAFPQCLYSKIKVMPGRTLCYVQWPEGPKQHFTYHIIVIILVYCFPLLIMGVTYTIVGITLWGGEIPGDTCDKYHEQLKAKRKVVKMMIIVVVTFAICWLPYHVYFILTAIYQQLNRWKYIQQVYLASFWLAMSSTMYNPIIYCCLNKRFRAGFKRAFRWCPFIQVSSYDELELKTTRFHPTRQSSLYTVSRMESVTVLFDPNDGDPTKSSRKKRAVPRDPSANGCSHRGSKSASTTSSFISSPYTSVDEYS
Sequence of rat Adrenergic, Alpha 1A Receptor (Adra1A), Adra1a (gene 29412) (P43140 whole entry, looked up): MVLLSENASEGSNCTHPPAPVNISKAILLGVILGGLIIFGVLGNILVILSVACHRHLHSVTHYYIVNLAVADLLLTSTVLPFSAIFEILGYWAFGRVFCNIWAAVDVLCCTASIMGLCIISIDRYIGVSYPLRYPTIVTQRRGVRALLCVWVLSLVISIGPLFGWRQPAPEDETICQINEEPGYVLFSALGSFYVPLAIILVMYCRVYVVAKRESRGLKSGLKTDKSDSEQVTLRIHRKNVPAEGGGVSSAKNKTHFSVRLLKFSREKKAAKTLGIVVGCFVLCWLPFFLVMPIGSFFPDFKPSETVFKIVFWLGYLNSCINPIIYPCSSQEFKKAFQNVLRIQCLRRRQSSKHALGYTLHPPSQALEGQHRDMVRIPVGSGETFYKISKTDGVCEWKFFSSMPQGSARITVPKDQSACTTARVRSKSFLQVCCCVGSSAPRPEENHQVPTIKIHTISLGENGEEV
Sequence of rat Opioid Receptor, Non-selective Sodium (Na+) Binding, Oprm1 (gene 25601) (P33535 whole entry, looked up): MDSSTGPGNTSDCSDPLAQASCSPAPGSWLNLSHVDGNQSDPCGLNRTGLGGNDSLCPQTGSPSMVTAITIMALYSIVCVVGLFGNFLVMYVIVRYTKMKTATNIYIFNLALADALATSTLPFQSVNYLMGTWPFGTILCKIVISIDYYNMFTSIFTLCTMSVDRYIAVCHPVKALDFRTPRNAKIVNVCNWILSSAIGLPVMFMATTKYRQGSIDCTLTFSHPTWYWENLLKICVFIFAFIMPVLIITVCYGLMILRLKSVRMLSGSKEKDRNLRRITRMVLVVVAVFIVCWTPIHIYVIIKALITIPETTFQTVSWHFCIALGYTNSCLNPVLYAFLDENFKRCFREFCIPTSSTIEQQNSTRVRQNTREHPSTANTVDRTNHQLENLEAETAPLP
Sequence of rat Opioid Receptor, Non-selective Binding, Oprm1 (gene 25601) (P33535 whole entry, looked up): as above
Sequence of rat Neonicotinoid receptor (NNR), Chrna7 (gene 25302) (Q05941 whole entry, looked up): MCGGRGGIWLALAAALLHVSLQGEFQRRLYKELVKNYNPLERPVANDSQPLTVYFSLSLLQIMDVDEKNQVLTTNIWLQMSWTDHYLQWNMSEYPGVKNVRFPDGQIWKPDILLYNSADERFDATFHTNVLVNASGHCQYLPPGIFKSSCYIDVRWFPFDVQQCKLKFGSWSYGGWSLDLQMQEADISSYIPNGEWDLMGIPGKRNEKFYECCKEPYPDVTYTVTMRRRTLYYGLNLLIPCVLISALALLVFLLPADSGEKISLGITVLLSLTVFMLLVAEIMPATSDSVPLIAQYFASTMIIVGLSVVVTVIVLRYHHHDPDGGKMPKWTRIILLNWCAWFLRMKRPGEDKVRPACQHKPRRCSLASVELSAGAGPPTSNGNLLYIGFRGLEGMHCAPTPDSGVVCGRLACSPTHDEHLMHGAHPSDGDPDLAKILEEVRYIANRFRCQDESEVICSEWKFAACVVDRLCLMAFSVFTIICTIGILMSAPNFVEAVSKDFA
Sequence of rat Neurokinin-1 Receptor (NK1), Tacr1 (gene 24807) (P14600 whole entry, looked up): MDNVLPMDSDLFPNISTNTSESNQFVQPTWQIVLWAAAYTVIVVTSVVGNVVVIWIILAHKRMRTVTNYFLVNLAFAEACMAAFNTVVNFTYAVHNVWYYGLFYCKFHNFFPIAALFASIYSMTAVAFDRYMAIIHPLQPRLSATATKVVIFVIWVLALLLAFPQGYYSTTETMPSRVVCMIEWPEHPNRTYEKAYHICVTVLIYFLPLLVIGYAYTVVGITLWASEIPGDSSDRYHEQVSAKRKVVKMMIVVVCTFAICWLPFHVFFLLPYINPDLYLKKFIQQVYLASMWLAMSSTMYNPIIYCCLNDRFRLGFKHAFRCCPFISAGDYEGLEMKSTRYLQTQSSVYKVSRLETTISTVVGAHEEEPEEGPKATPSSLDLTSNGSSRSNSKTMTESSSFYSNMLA
Sequence of guinea pig Serotonin, 5-Hydroxytryptamine Receptor 4 (5HT4), HTR4 (gene 100135548) (O70528 whole entry, looked up): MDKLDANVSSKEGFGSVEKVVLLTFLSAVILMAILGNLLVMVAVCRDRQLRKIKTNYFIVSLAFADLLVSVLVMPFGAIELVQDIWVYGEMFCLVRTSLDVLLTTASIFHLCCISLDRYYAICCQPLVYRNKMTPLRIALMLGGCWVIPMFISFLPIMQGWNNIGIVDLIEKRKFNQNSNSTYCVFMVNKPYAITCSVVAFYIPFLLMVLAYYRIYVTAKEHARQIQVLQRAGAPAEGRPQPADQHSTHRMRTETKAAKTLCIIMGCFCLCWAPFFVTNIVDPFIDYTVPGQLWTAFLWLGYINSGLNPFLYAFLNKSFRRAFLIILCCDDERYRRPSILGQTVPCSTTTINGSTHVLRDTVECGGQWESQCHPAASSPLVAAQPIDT
Sequence of mouse Cholecystokinin, CCK2 Receptor (CCKB), Cckbr (gene 12426) (P56481 whole entry, looked up): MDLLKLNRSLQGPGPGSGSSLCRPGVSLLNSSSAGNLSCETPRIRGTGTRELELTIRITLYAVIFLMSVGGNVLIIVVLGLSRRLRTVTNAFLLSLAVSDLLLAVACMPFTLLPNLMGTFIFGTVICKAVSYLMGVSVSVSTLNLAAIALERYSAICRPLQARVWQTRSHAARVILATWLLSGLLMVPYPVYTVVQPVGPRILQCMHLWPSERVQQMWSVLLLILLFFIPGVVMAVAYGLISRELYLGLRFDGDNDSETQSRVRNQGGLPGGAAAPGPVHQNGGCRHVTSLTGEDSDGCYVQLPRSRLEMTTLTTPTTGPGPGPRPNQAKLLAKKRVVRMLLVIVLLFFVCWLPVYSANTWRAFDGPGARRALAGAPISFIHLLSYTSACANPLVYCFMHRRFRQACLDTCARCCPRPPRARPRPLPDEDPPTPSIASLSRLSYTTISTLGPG

Take `Cc1cc(SC2=C(O)C[C@@](CCc3ccc(N)cc3)(C(C)C)OC2=O)c(C(C)(C)C)cc1CO`: the outcome (in test [1]; in test [2]; in [3]; in the test with Adra2b (gene 24174); in [4]; in test [6]) was inactive. For the same molecule, the outcome in test [7] was inactive. Moreover, in test [5], the half-maximal activity concentration (AC50) is 17.2 µM (active).

Turning to `O=C(O)c1[nH]n(-c2ccc(S(=O)(=O)O)cc2)c(=O)c1N=Nc1ccc(S(=O)(=O)O)cc1`, the AC50 in test [8] was 15.9 µM (active).

On to `CCC(C)N(C)C(=O)c1cc2ccccc2c(-c2ccccc2Cl)n1` (stereo unspecified), for which the AC50 in test [9] is 2.61 µM (active); in [10], 6.96 µM (active); in test [11], 7.4 µM (active).

Regarding `CCCCc1nc2cccnc2n1Cc1ccc(-c2ccccc2-c2nnn[nH]2)cc1`, the values for the AC50 in test [9] and in test [10] were 15.4 µM (active) and 5.16 µM (active), respectively. Further, the molecule was classed as inactive in test [1], in test [12] and in test [6].

Take `CC(C)COC(=O)CCCCC(=O)OCC(C)C`: the result in [8] was inactive.

`NC(=Nc1ccccc1)Nc1ccccc1`: the AC50 in test [2] is 8.43 µM (active); with Adra2b (gene 24174), 11.7 µM (active). Moreover, the molecule was classed as inactive in [13] and in test [7].

In the case of `CN(C)CCCN1c2ccccc2Sc2ccc(Cl)cc21`, the AC50 in test [8] was 15.3 µM (active); in test [1], 0.331 µM (active); in [14] it was 0.0108 µM (active); in test [12], 25 µM (active); in test [4], 9.16 µM (active).

Turning to `CCc1nc(N)nc(N)c1-c1ccc(Cl)cc1`, the AC50 in test [8] was 4.48 µM (active); in test [1] it was 11.6 µM (active); in test [2], 2.37 µM (active); in test [14] it was 4.4 µM (active); in [13], 6.56 µM (active); with Adra2b (gene 24174), 5.45 µM (active). In test [6], the AC50 was 10.4 µM (active). Further, the molecule was classed as inactive in test [4] and in test [7].

Turning to `Cc1cn([C@H]2C=C[C@@H](CO)O2)c(=O)[nH]c1=O`, in [15], the outcome was inactive.

Regarding `CN(C)C(=O)NC1(c2ccccc2)CCN(CCC[C@]2(c3ccc(Cl)c(Cl)c3)CCCN(C(=O)c3ccccc3)C2)CC1`, the result in test [1] and in test [2] was inactive. Also, the concentration at half-maximal activity (AC50) was 10.5 µM (active) in test [12]; 0.0731 µM (active) in test [10]; 2.12 µM (active) in test [4]; 2.23 µM (active) in [7]; 0.988 µM (active) in test [16].

`CC(=O)CC(c1ccccc1)c1c(O)c2ccccc2oc1=O` (stereo unspecified): the outcome in [8] was inactive.

Regarding `COC(=O)[C@H]1[C@H]2C[C@@H]3c4[nH]c5cc(OC)ccc5c4CCN3C[C@H]2C[C@@H](OC(=O)c2cc(OC)c(OC)c(OC)c2)[C@@H]1OC`, the AC50 in test [8] was 5.67 µM (active); in test [14], 21.1 µM (active); in test [10] it was 10.6 µM (active); in test [4], 21.1 µM (active); in test [7] it was 8.39 µM (active); in [16], 11.6 µM (active).

The values are drawn from PubChem BioAssay (EPA / NIEHS).
